The source made the active and inactive calls. The calls were made as follows: active = hit-call score of the fitted dose curve at least 0.9, where 1 is the maximum; inactive = score below 0.9.

The values that follow come from PubChem BioAssay AID2284192 (EPA ToxCast).

The experiment deals with human Opioid Receptor mu (MOP) Agonism, OPRM1 (gene 4988) (UniProt P35372). The experiment is described as follows: ERF_FR_GPCR_hOPRM1: Eurofins (ERF) G Protein-Coupled Receptor (GPCR) Radioligand Binding LeadHunter Assay for human Opioid Receptor mu (MOP) Agonism. Here is the method: ERF_FR_GPCR_hOPRM1 is a biochemical, single-readout assay that uses extracted gene-proteins in a cell-free assay. Measurements were taken 2 hour after chemical dosing in a 96-well plate. See mu (MOP) Human Opioid GPCR Binding (Agonist Radioligand) Assay, Cerep.ERF_FR_GPCR_hOPRM1 is an assay component calculated from the ERF_FR_GPCR_hOPRM1 assay. It is designed to measure radioligand binding using a type of binding reporter as detected by scintillation counting with radiometry technology.Data from the assay component ERF_FR_GPCR_hOPRM1 was analyzed at the assay endpoint, ERF_FR_GPCR_hOPRM1, in the positive analysis fitting direction relative to DMSO as the negative control and baseline of activity. Using a type of binding reporter, gain-of-signal activity can be used to understand changes in binding as they relate to gene OPRM1. To generalize the intended target to other relatable targets, this assay endpoint is annotated to the gpcr intended target family, where the subfamily is opioid.
human Opioid Receptor mu (MOP) Agonism, OPRM1 (gene 4988), sequence (P35372 whole entry, looked up): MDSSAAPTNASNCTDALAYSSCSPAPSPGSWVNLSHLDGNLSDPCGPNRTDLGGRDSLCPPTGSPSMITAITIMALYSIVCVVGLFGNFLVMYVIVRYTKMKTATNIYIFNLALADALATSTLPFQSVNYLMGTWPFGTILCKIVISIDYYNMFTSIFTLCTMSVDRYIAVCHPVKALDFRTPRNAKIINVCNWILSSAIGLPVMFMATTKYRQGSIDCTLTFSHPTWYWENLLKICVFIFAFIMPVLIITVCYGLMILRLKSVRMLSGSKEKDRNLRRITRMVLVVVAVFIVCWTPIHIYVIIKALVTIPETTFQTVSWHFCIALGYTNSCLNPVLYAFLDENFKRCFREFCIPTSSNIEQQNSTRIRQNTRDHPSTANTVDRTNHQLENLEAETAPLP
Human cells are incubated for 60 minutes at room temprature with [3H]DAMGO ligand (0.1 nM) and DAMGO as control inhibitor. Test Sample Requirements: Minimum for 1) Screen: 60 ul of 10 mM stock -OR- 1 mg (pre-weighed) for 10 uM final testing. 2) Dose Response: 90 ul of 10 mM stock -OR- 1 mg (pre-weighed) for a top concentration at 10 uM.
For `O=C(/C=C/c1ccc(O)cc1)CC(=O)/C=C/c1ccc(O)cc1`, the AC50 is 0.419 µM (active).
